Screening data (PubChem BioAssay)
Shown are actives, neighbours in structure and some others; about 15% of the full set was active somewhere.
ALOX12 inh = ALOX12 (human) lipoxygenase inhibition | P18054 | purified 12hLO, xylenol orange hydroperoxide absorbance | Potency, µM (highest dose often 108 µM), for inactives: at the top dose activity change, negative = inhibition, hits mostly inhibitors | 580,000 compounds, 1.1% hits | AID 1671190
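Hydroperoxide product was detected by ferrous iron/xylenol orange as the 573 to 405 nm absorbance ratio. Arachidonic acid at 40 uM (final) was turned over for 30 min at room temperature by 150 nM human 12hLO, pH 7.0 Hepes buffer, after 15 min compound preincubation.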
ELG1 DNA repair = blocks ELG1-dependent DNA repair in HEK293T cells | HEK293T ELG1-luciferase reporter, luminescence, 16 h; DNA damage induced by 5-fluorouridine | Potency, µM (titrated, usually from 46.1 µM), for the others: at the highest dose activity change, negative = inhibition, most hits filed as inhibitors | 330,000 compounds, 2.3% hits; note: nearly all actives have a fitted effect of over 55% in size
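Reporter activity after DNA damage by 5-fluorouridine is monitored. Compound-treated cells incubate 16 hr at 37 °C, then ONE-Glo is added for 30 min before luminescence reading.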
RORgamma inh = inhibitors of mouse ROR gamma transcriptional activity | Drosophila S2 Gal4-RORgamma UAS-luciferase reporter, 20 h | P51450 | 310,000 compounds, 5.4% hits | Potency, µM (top dose mostly 53.6 µM), for the others: top-dose activity change, negative = inhibition, actives largely listed as inhibitors; note: nearly all actives have a fitted effect of over 60% in size
Target sequence (P51450 whole entry, looked up, the tested form may be a part): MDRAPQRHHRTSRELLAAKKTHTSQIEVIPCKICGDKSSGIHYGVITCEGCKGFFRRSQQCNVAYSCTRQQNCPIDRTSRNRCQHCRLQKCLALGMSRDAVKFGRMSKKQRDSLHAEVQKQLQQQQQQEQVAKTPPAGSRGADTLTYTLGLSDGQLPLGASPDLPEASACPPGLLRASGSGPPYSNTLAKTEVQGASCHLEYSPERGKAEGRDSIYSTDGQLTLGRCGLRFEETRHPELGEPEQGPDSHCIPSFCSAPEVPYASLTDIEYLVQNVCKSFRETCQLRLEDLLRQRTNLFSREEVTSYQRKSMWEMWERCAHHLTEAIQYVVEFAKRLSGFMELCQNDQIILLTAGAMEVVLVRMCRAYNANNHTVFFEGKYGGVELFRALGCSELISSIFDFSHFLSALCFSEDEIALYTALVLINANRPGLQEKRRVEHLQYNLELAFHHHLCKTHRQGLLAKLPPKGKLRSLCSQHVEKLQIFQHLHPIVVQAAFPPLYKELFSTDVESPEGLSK
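Luminescence from a UAS-regulated Photinus luciferase reporter in stably transfected Drosophila Schneider cells is measured; decreased signal marks ROR gamma inhibition. Fusion expression is induced by 700 uM copper sulfate for 20 hr.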
TDP1 cell noCPT = qHTS for Inhibitors of human tyrosyl-DNA phosphodiesterase 1 (TDP1): qHTS in cells in absence of CPT; DT40 Tdp1-/- hTDP1 cells, no CPT, ATP luminescence, 48 h; Potency, µM (titrated, usually from 46.2 µM), for inactives: top-dose activity change, negative = growth inhibition, actives largely listed as inhibitors; 420,000 compounds, 15% hits; AID 686978, 2013; note: nearly all actives have a fitted effect of over 55% in size
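Chicken DT40 Tdp1-/- cells stably complemented with human TDP1 were seeded at 400 cells/well with DMSO in place of 20 nM camptothecin. After compound pinning, cells grew at least 48 hr at 37 °C; viability read by CellTiter-Glo luminescence.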
Gal4-VP16 FLuc = counter-screen for ROR gamma inhibitors: Gal4-VP16 reporter. Drosophila S2 Gal4-VP16 UAS-luciferase, luminescence, 20 h. Potency, µM (top dose mostly 53.6 µM), inactives show at the top dose activity, negative = inhibition, hits mostly inhibitors. 310,000 compounds, 3.5% hits;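 note: Gal4-VP16 expression switched on by copper sulfate through the metallothionein promoter; nearly all actives have a fitted effect of over 50% in size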
DT40 TDP1 CPT = DT40-hTDP1 cell growth loss with CPT | chicken DT40 Tdp1-/-;hTDP1 cells + 20 nM CPT, ATP luminescence, 48 h | 420,000 compounds, 12% hits | Potency, µM (top dose mostly 46.2 µM), for the others: at the top dose activity change, negative = growth inhibition, usual class: inhibitors | AID 686979; note: nearly all actives have a fitted effect of over 55% in size
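Chicken DT40 Tdp1-/- cells complemented with human TDP1, 400 cells/well, exposed to compounds plus 20 nM camptothecin for at least 48 h at 37 C; viability read as ATP content by CellTiter-Glo luminescence.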
An asterisk follows results filed as active; ? = inconclusive; nt = no result given; [ ] = remark or other dose. Calls come from the whole dose curve; as a rule, active = well fitted curve in the direction sought with a large enough effect; inconclusive = small, poorly fitted or top-dose-only effect, or another doubt; inactive = no such curve, though single readings can be large; an effect the other way counts as inactive or inconclusive. % is set by controls: 0 for no effect and ±100 for the full control effect; potency is the fitted concentration of half-maximal effect.

SMILES	ALOX12 inh	ELG1 DNA repair	RORgamma inh	TDP1 cell noCPT	Gal4-VP16 FLuc	DT40 TDP1 CPT
Cc1ncc(C(=O)N(C)CC2CCCN(CCc3ccc(Cl)cc3)C2)c(=O)[nH]1 (stereo not drawn)	12%	nt	nt	nt	nt	nt
CCc1ccc(-c2nc3c(=O)n(C)c(=O)nc-3n(CC)n2)cc1	nt	nt	nt	2.8µM*	nt	2.8µM*
CC1(C)CC(=O)c2c(nc(SCC(N)=O)c(C#N)c2-c2ccccc2)C1	-37%	nt	nt	nt	nt	nt
Cc1ccc(Nc2nc(N)nc(CCl)n2)c(C)c1	22%	?	-42%	10µM*	?	6.5µM*
CCn1cc(CNC(=O)c2ccc3nc(Cc4ccccc4F)oc3c2)cn1	-13%	4%	14%	12µM*	?	12µM*
Cc1ccc(-n2c(O)c(C=Nc3cc(C)on3)c3ccccc3c2=O)c(C)c1	-3%	?	67%	4.6µM*	11%	1.6µM*
CC(C)=CC[C@@H](O)C1=CC(=O)c2c(O)ccc(O)c2C1=O	2.2µM*	nt	nt	nt	nt	nt
O=C(C1CC1)N1CCC(Cc2nncn2-c2ccccc2)C1 (stereo not drawn)	4%	nt	nt	nt	nt	nt
O=S(=O)(c1nccs1)N1CCN(c2nc(-c3cccs3)nc3ccccc23)CC1	nt	nt	nt	11µM*	nt	?
C/C(=N\NC(=O)c1nnn(-c2nonc2N)c1CN1CCCCC1)c1ccccc1O	1%	18µM*	6.3µM*	13µM*	?	10µM*
S=c1[nH]nc(C2CCCCC2)n1/N=C/c1ccccn1	18µM*	12%	-13%	1%	-10%[10 µM]	-3%
CCOc1ccc(CCNC(=O)CCCc2nnc3n(CC(C)C)c(=O)c4sccc4n23)cc1	-17%	nt	nt	18µM*	nt	?
CCc1ccc(NC(=O)Cn2c(-c3ccccc3)nc(C)c(CCO)c2=O)cc1	-1%	nt	nt	nt	nt	nt
Cc1ccc2oc(C(=O)N3CCCC3)cc(=O)c2c1	-30%	nt	nt	nt	nt	nt
COCC(C)NC(=O)C1CCN(Cc2ccc(F)cc2)CC1 (stereo not drawn)	2%	nt	nt	nt	nt	nt
COc1ccc(NS(=O)(=O)c2cc(C)ccc2NC(=O)c2cc(C)oc2C)cc1	?	?	25%	0.58µM*	-7%	0.92µM*
Cc1ccc(C2Cn3nnc(-c4nc(-c5ccc6c(c5)OCO6)no4)c3CO2)c(C)c1 (stereo not drawn)	-1%	nt	nt	nt	nt	nt
CON=C1C=C(C)C(=O)C(C)=C1C	-1%	nt	nt	10%	nt	13%
O=C(COC(=O)C1(c2ccc(Cl)cc2)CCCC1)Nc1cc([N+](=O)[O-])ccc1Cl	-25%	nt	nt	nt	nt	nt
C=CC[C@H](CC(=O)N(CCO)Cc1ccccc1)C(=O)NCCOC(=O)[C@H](CC=C)CC(=O)OC(C)(C)C	?	?	nt	21µM*	nt	16µM*
CC(=O)N(C)Cc1ccccc1C(F)(F)F	91%[176 µM]	nt	nt	nt	nt	nt
CCOc1ccccc1NC(=O)CSc1nc2ccccc2c(=O)n1CC1CCCO1 (stereo not drawn)	2%	?	1%	?	-4%	?
Cc1ccc(OCc2cc(C(=O)N(C)CCc3nc4ccccc4[nH]3)no2)cc1C	7%	?	-4%	21µM*	-22%	15µM*
COc1ccc(Cn2c(CCC(=O)Nc3cccc(OC)c3)nc3cccnc32)cc1	7%	nt	nt	-3%	nt	-17%
O=c1c2ccccc2sn1-c1ccccc1F	?	nt	nt	2.9µM*	nt	2.6µM*
CNC(=O)NC(=O)COc1ccc(C(=O)c2ccc(F)cc2)cc1	0%	nt	nt	nt	nt	nt
C=CC[C@@H](CC(=O)N(CCO)Cc1ccccc1)C(=O)N[C@@H](COC(=O)[C@@H](CC=C)Cc1ccc(F)cc1)Cc1ccccc1	-18%	?	nt	21µM*	nt	21µM*
Cc1cc(C)n(CCc2nc(-c3ccco3)cs2)n1	?	?	-1%	13µM*	2%	11µM*
CCN(CC)S(=O)(=O)c1ccc(Cl)c(C(=O)N2CCCC2C(=O)O)c1 (stereo not drawn)	-2%	nt	nt	nt	nt	nt
COC(=O)[C@@H](CC(C)C)NC(=O)[C@@H]1C[C@@H](n2nnc(C(N)=O)c2C(N)=O)CCN1C(=O)c1cccn1C	-8%	nt	nt	nt	nt	nt
